# Results from PubChem BioAssay AID647 (Vanderbilt High Throughput Screening Facility, 2007).
# Screen size: about 2,200 compounds; about 1,400 (64%) were called active.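 How the source made its calls: active means luminescence in either replicate above plate mean of wells with a partly effective reference agonist dose plus 3 SD; inactive means the rest.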 The set was probably picked from earlier hits. The sample as a whole holds a higher share of actives than the screen did.
# Experiment: effects on beta-adrenoceptor cAMP reporter signal – cell-based, secondary assay 2, luminescence, counter-screen for D1 allosteric modulator project, confirmation (AID 647);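 further: isoproterenol raises cAMP through native beta-adrenoceptor Gs so signal bypasses D1; raw luminescence counts from the Envision reader with one value per duplicate well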
# Settings: HEK293 D1 CRE-luciferase, isoproterenol EC30 counter-screen; at 10 µM; stronger effect = higher value
row,SMILES,luminescence
1,CCC(=NCc1ccco1)c1c(O)n(Cc2ccccc2)c(=O)[nH]c1=O,3640 (active)
